Experimental data: PubChem BioAssay AID1508600 (Functional Genomics Laboratory (NCATS/FGL), 2020)
Among all 53,000 sequences or so, about 3,700 (7%) were called active. The full list was thinned out, with actives kept by preference. Values without a mark were called inactive.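 The calls were made as follows: active = gene knockdowns whose robust z-score for IL-1 alpha signal is at least 2 or at most -2, so actives lie on both sides; inactive = the rest.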

Assay: Components of the Cytosolic LPS Sensing Pathway: Gene Identification via Genome-wide siRNA Screen;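 also: robust z of the log signal after scaling to non-targeting control siRNA wells of the plate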
Conditions: RAW264.7 macrophages, IL-1a HTRF, actives lie on both sides, screened at 100 nM (by protocol), cells primed 5 h with Pam3CSK4 first
Summary of the method: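 Knockdown: 100 nM siRNA, 48h, RAW264.7. Stimulation: Pam3CSK4 5 h, then LipidA via TransIT-TKO 24 h. Output: supernatant IL-1a HTRF, negative-control-normalized, log robust z-score; viability by CellTiter-Glo.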

| Sequence | z-score |
| --- | --- |
| GCCACUAAGAAUCAGACAUTT against Ryr1 | -0.382 |
| GGAAGGAAAACCUUUCAACTT against Cyp2j6 | 0.975 |
| GGAAAAAGCAAAUUGAGGATT against Uchl1 | -1.48 |
| GGAGGGCAUCCUCUUCAAATT against Drc3 | 0.312 |
| GGGUAUAGGGAUGGUGAAUTT against Ppil1 | 0.834 |
| CUAGAUGCACAGAAUAGCATT against Prm1 | -1.83 |
| UACCCGAAUGCAGACAGGATT against Raet1a | 0.667 |
| GGGCUUACUGCUUAAUAGATT against Fundc2 | 0.481 |
| CGCCACACACCAUCACAUUTT against Scap | -0.0743 |
| GCAGUUGACCACAGAAAAUTT against BC061237 | -1.35 |
| GCCCUGAGACCACGAUAUUTT against AF067063 | 1.48 |
| GGUUCAAUGCUCCCUUCGATT against Ghrl | 0.712 |
| GGCACUCUUGUUGAAAUUCTT against H6pd | 0.756 |
| GGUUCACAAUGGAUUAUGATT against Lrrc25 | -1.68 |
| CCAGCAAAAUCACUUAAUATT against Emb | -0.648 |
| GCGGCCUCUUGAAUGAUUCTT against Ccndbp1 | 2.16 (active) |
| CGUGCUACAGAUGCGUCAUTT against Exoc8 | 0.783 |
| GGAUUUUACAUUUCUACACTT against Tmprss15 | 2.14 (active) |
| GGAGAAGAAGUGCUUCCCUTT against Gls2 | -2.81 (active) |
| GGUUAUUAAGUAGCUUUUCTT against Dtx1 | 1.64 |
| GCAUACCCUAUUUAGUUUUTT against Gpr33 | -0.00896 |
| GGCCCUCAAACAGUGCAAATT against Chchd10 | 2.09 (active) |
| CCUUUAAAGUAAGCAUGUGTT against Slc27a4 | 0.112 |
| GGCCUCCUAUAGACGGGAUTT against Vdac3 | 2.49 (active) |
| GCUGGACCCACACAAAAAGTT against Rhbdl3 | -0.0513 |
| GUCCUCGUAGGAACAGCAUTT against Olfr1265 | -1.52 |
| GGACUAGCGGACAUGGAUCTT against Ndc80 | 1.02 |
| CCAACUUUCUCUUAGGAAATT against Igfl3 | -0.487 |
| GGAACUGCUCGACAAAGCUTT against Primpol | -2.53 (active) |
| GCAACAAUAUUGCUCUAGATT against Galntl6 | -0.452 |
